Bioassay records deposited in PubChem by several laboratories.
MITF act = activators of MITF-driven TRPM1 promoter activity in SK-MEL-5 cells. AID 588334. actives 0.75% (n = 300,000). activation, % at 12.5 µM. SK-MEL-5 TRPM1-promoter luciferase, 24 h; % of positive control, neutral wells = 0;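 active means mean activation of at least 80% with every replicate also reaching 80%; inconclusive means mean reaches 80% but some replicate falls short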
FGF22 binding = shifts melting point of recombinant human FGF22; Q9HCT0; recombinant FGF22 thermal shift, SYPRO orange fluorescence; percent of sucrose octasulfate shift, DMSO zero; activity (Tm shift, normalised), % at 9.99 µM; actives 1.5% (n = 340,000);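 active means mean Tm shift, scaled 0 neutral to 100 positive control, at about 1.3% or above, every replicate too, limit read from the data; inconclusive means no clear call, values can overlap the other calls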
Target sequence (Q9HCT0 whole entry, looked up): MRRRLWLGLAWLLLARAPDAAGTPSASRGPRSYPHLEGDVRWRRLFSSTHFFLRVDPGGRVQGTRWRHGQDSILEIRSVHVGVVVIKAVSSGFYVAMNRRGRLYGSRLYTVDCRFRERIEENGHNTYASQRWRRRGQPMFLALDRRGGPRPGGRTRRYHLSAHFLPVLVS
esBAF inh = blocks esBAF chromatin remodeling in mouse ES cells | Bmi1-luciferase knock-in reporter, 24 h; 100% = twice the neutral-well signal | reporter increase, % at 12.5 µM | actives 2% (n = 350,000) | AID 602393; in the data active means activation above about 40%; inconclusive means no clear call, values can overlap the other calls;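 further: a rise in the Bmi1 reporter signal indicates esBAF inhibition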
Wnt act = activates Wnt/beta-catenin signaling in a reporter cell assay. activator, plate reader. activation, % at 9.35 µM. actives 1.2% (n = 300,000); in the data active means activation above about 30%, passing the limit was not always enough; inconclusive means no clear call, values can overlap the other calls
SMARCA2 act = increases SMARCA2 function in MMTV reporter cells. actives 1% (n = 370,000). MG213 cells, MMTV-luciferase reporter, dexamethasone, overnight. activation, % at 9.1 µM; in the data active means activation above about 7.8%
AF4-AF9 inh = MLL-AF4/AF9 protein interaction inhibition. P42568. AlphaScreen, biotin-AF4 peptide binding to FLAG-AF9. inhibition, % at 10 µM. actives 0.47% (n = 350,000). AID 651704;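 active means every replicate reaching a set inhibition limit, whatever the replicate mean, cut at about 25% in these data; inconclusive means mean inhibition reaches that limit but some replicates miss it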
SMARCA2 conf = confirmation of SMARCA2 (BRM) function activators. AID 652260. shares compounds with SMARCA2 act. MG213 cells, MMTV-luciferase with dexamethasone, luminescence, overnight; MG213 cells expressing E1A, Rb sequestered; DMSO wells 0%, reference activator 100%. activation, % at 9.1 µM. actives 30% (n = 3,500);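 active means activation above its plate's cutoff, the mean activation of tested wells plus 3 SD, cut at about 7.9% in these data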
GAL4-VP16 Luc = activates GAL4-VP16 luciferase, flagging SMARCA2 activator hits | shares compounds with SMARCA2 act | HEK293 GAL4-VP16 pG5luc reporter, luciferase luminescence; scaled: DMSO wells 0%, SAHA wells 100% | activation, % at 9.1 µM | actives 41% (n = 3,500) | AID 686939;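 active means activation above the solvent-only control well mean plus 3 SD, averaged across control plates, cut at about 5.2% in these data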
A number is an active result. An excerpt weighted towards active compounds, which were near 4.3% of everything screened.

`CCN(CC)CCCNc1ncnc2ccccc12` gave MITF act inactive, FGF22 binding inactive, esBAF inh inactive, Wnt act inactive, SMARCA2 act inactive and AF4-AF9 inh inactive.
For c1ccc(-c2ccc(-c3ccncn3)cc2)cc1 the results were FGF22 binding inactive, Wnt act 44.0, SMARCA2 act 9.1, AF4-AF9 inh inactive, SMARCA2 conf inactive and GAL4-VP16 Luc 7.6.
For CCN(CC)c1ccc(C=N/C(C#N)=C(\N)C#N)cc1 the results were MITF act inactive, esBAF inh inactive, SMARCA2 act 8.8, SMARCA2 conf inactive and GAL4-VP16 Luc 7.5.
For CCOC(=O)c1ccc(Nc2ncccc2[N+](=O)[O-])cc1 the results were MITF act inactive, FGF22 binding inactive, esBAF inh inconclusive, Wnt act inactive, SMARCA2 act 8.3, AF4-AF9 inh inactive, SMARCA2 conf 16.1 and GAL4-VP16 Luc 6.2.
CN(C)C(=O)C[C@H]1CC[C@@H]2[C@H](COc3ccc(NC(=O)c4cnccn4)cc3C(=O)N2C)O1 was read as FGF22 binding inactive, esBAF inh inactive and AF4-AF9 inh inactive.
`COc1ccc(CN(C)C[C@@H]2Oc3ccc(NS(=O)(=O)c4ccc(F)cc4)cc3CC(=O)N([C@@H](C)CO)C[C@H]2C)cc1` gave FGF22 binding inactive, esBAF inh inactive and AF4-AF9 inh inactive.
Screening Cc1ccc(NC(=S)N2CCC(c3ccccc3)C2)c(Cl)c1 (stereo not drawn) returned MITF act inactive, FGF22 binding inactive, Wnt act 42, SMARCA2 act 8.8, AF4-AF9 inh inactive, SMARCA2 conf inactive and GAL4-VP16 Luc 9.3.
`COC(=O)c1cc(C(=O)OC)cc(-n2c(C)cc(C(=O)COC(=O)CNS(=O)(=O)c3ccc(C)cc3)c2C)c1` gave MITF act inactive, FGF22 binding inactive, Wnt act inactive, SMARCA2 act 8.0, AF4-AF9 inh inactive, SMARCA2 conf inactive and GAL4-VP16 Luc inactive.
Screening COc1ccc2c3c(n(C)c2c1)[C@@H](CO)N(C(=O)CN(C)C)CC31CCN(C(=O)CN(C)C)CC1 returned FGF22 binding inactive and AF4-AF9 inh inactive.
`COc1cccc(C(=O)Nc2cccc3ccccc23)c1OC` gave FGF22 binding inactive, esBAF inh inactive, Wnt act inactive, SMARCA2 act inactive and AF4-AF9 inh inactive.
`CCN1CCSc2ccc(C(=O)NCc3ccccc3Br)cc21` gave FGF22 binding inactive, esBAF inh inactive, Wnt act inactive, SMARCA2 act inactive and AF4-AF9 inh inactive.
Screening COc1cccc(-c2cnc(C(O)c3ccccc3)[nH]2)c1 (stereo not drawn) returned FGF22 binding inactive, esBAF inh inactive, Wnt act inactive, SMARCA2 act 9.2, AF4-AF9 inh inactive, SMARCA2 conf inactive and GAL4-VP16 Luc 8.7.
`CC(=O)Nc1ccc(C(=O)OCCc2ccccc2)cc1` gave MITF act inactive, FGF22 binding inactive, Wnt act inactive, SMARCA2 act 8.8, AF4-AF9 inh inactive, SMARCA2 conf inactive and GAL4-VP16 Luc inactive.
For C/C(N)=C(/C#N)C(=O)CSc1nnc(Nc2cccc(C)c2)s1 the results were MITF act inactive, FGF22 binding inactive, esBAF inh 60, Wnt act inactive, SMARCA2 act 8.3, AF4-AF9 inh inactive, SMARCA2 conf inactive and GAL4-VP16 Luc 6.2.
`N#CCOc1ccccc1CNC[C@H]1O[C@@H](n2cnc(C(N)=O)n2)[C@H](O)[C@@H]1O` gave MITF act inactive, FGF22 binding inactive, esBAF inh inactive, Wnt act inactive, SMARCA2 act inactive and AF4-AF9 inh inactive.
For CN(C(=O)C1CCC(=O)N(Cc2cccc(F)c2)C1)C1CCCCC1 (stereo not drawn) the results were MITF act 98, FGF22 binding inactive, esBAF inh 97, Wnt act 44, SMARCA2 act 9.1, AF4-AF9 inh inactive, SMARCA2 conf 11 and GAL4-VP16 Luc 13.
Screening CCOc1ccc(OCC(=O)c2c(O)c3ccccc3oc2=O)cc1 returned MITF act inactive, esBAF inh inactive and SMARCA2 act inactive.
CCCNC(=O)c1cccc(Br)c1 was read as MITF act inactive, FGF22 binding inactive, Wnt act inactive, SMARCA2 act inactive and AF4-AF9 inh inactive.
`Cc1ccc(-c2csc(NC(=O)CSc3nc4ccccc4c(=O)n3CCCN(C)C)n2)cc1` gave MITF act inactive, FGF22 binding inactive, Wnt act inactive, SMARCA2 act 10.0, AF4-AF9 inh 35.6, SMARCA2 conf inactive and GAL4-VP16 Luc inactive.
For COc1ccc(S(=O)(=O)N(C)C[C@H]2OCCCC[C@@H](C)Oc3ccc(NC(=O)Nc4ccc(C(F)(F)F)cc4)cc3C(=O)N([C@H](C)CO)C[C@H]2C)cc1 the results were FGF22 binding inactive, esBAF inh inactive and AF4-AF9 inh inactive.
`COCCNS(=O)(=O)c1ccc2c(c1)C(=NO)c1cc(S(=O)(=O)NCCOC)ccc1-2` gave MITF act inactive, FGF22 binding inactive, Wnt act inactive, SMARCA2 act inactive and AF4-AF9 inh inactive.
Screening CO[C@@H]1CC[C@@H]2CCN(C)C(=O)[C@H](C)[C@H](OC)CN(C)C(=O)c3cccc(C#N)c3OC[C@@H]1O2 returned FGF22 binding inactive, esBAF inh inactive and AF4-AF9 inh inactive.
Screening COc1ccc(-c2ccccc2[C@H]2[C@@H](CO)N(C(=O)NC3CCCCC3)[C@H]2C#N)cc1 returned FGF22 binding inactive and AF4-AF9 inh inactive.
Screening O=C1c2cccc(NCCNCCO)c2C(=O)c2cccc(NCCNCCO)c21 returned MITF act inactive, FGF22 binding inactive, Wnt act inactive, SMARCA2 act 10.3, AF4-AF9 inh 46.0, SMARCA2 conf inactive and GAL4-VP16 Luc inactive.
O=C(N/N=C1\CCc2ccccc21)c1ccccc1O was read as MITF act inactive, SMARCA2 act 10.0, SMARCA2 conf inactive and GAL4-VP16 Luc 7.4.
Screening C[C@@H]1CN([C@H](C)CO)C(=O)c2cccc(NC(=O)c3cnccn3)c2O[C@H]1CN(C)Cc1ccccc1 returned FGF22 binding inactive, esBAF inh inactive and AF4-AF9 inh inactive.
Screening CC(C)CC#Cc1ccc2c(c1)O[C@@H](CN(C)S(C)(=O)=O)[C@H](C)CN([C@H](C)CO)S2(=O)=O returned FGF22 binding inactive, esBAF inh inactive and AF4-AF9 inh inactive.
COCC(=O)Nc1ccc2c(c1)[C@@H]1C[C@@H](CC(=O)NCc3cc(F)ccc3F)O[C@@H](CO)[C@@H]1O2 was read as FGF22 binding inactive and esBAF inh inactive.
For O=S(=O)(Cc1ccccc1Cl)CC(O)COc1ccccc1Cl (stereo not drawn) the results were MITF act inactive, esBAF inh inactive, Wnt act inactive, SMARCA2 act 8.4, SMARCA2 conf inactive and GAL4-VP16 Luc inactive.
Oc1cccc(Nc2nc(O)c(/C=C3\C=Nc4ccccc43)s2)c1 was read as MITF act inactive, FGF22 binding inactive, esBAF inh 58.9, Wnt act 34.6, SMARCA2 act 10.7, AF4-AF9 inh inactive, SMARCA2 conf 15.1 and GAL4-VP16 Luc 6.5.
`COc1ccc(Nc2nc3cc(-c4sccc4C)sc3c(=O)n2C)cc1OC` gave FGF22 binding inactive, esBAF inh inactive, Wnt act inactive, SMARCA2 act 9.3, AF4-AF9 inh inactive, SMARCA2 conf inactive and GAL4-VP16 Luc 8.4.
